# From PubChem
# In the library only some 1.8% were active in any assay of this set; here they are far more common.
# PAD4 inh – human PAD4 inhibitors, primary screen, biochemical, fluorescence polarization, 1536-well format; recombinant PAD4, RCA probe fluorescence polarization; 0.41% of 330,000 active; inhibition, % at 6.36 µM;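 active means percent inhibition above a cutoff equal to the mean of all tested compounds plus 3 SD, cut at about 15% in these data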;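 further: 0% = PAD4 with RCA probe and DMSO and 100% = probe without PAD4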
# Target sequence (Q9UM07 whole entry, looked up): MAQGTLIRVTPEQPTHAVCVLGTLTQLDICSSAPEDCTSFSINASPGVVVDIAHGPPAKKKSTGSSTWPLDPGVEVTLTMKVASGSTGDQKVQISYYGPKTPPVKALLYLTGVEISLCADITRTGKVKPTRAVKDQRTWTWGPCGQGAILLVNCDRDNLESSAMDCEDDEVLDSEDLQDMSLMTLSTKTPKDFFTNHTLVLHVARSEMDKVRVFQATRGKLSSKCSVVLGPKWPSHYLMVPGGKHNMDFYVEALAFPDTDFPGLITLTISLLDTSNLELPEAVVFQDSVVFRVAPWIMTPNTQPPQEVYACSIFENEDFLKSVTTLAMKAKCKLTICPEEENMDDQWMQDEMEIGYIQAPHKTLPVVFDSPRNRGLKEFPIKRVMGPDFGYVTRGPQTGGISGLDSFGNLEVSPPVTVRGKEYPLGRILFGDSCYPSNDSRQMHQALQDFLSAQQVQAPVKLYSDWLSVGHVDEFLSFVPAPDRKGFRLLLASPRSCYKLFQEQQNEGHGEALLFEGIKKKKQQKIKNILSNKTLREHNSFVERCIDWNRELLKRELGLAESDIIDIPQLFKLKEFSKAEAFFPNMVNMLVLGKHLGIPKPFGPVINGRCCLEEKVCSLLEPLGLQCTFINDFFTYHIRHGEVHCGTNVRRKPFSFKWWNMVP
# LYPLA2 inh – LYPLA2 inhibitors, primary screen, counter-screen for PME1 inhibitor project, biochemical, fluorescence polarization, FP-Rh probe ABPP | Acyl-protein thioesterase 2 (Homo sapiens), O95372 | recombinant LYPLA2 | inhibition, % at 5.9 µM | 0.38% of 320,000 active | AID 2177, 2009;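 active means inhibition above the screen-wide mean plus 3 SD, limit set per campaign, cut at about 26% in these data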;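 further: 0% = LYPLA2 with DMSO and 100% = wells lacking LYPLA2 enzyme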
# PME-1 inh – PME-1 inhibitors via competitive probe labeling, primary screen, biochemical, fluorescence polarization, FP-Rh probe, HTS; Protein phosphatase methylesterase 1 (Homo sapiens), Q9Y570; recombinant PME-1; inhibition, % at 5.9 µM; 0.53% of 320,000 active; AID 2130, 2009;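 active means inhibition above the campaign mean of all compounds plus 3 SD, cut at about 26% in these data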;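 further: competitive labeling of PME-1 active site by serine hydrolase directed probe; 0% = PME-1 with DMSO and 100% = wells lacking PME-1 enzyme; inhibitors block probe labeling so polarization falls and inhibition rises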
# Fam108B inh – mouse Fam108B serine hydrolase inhibitors, primary screen, counter-screen for RBBP9 inhibitor project, biochemical, fluorescence polarization; AID 1947, 2009; recombinant Fam108B, FP-Rh probe fluorescence polarization; inhibition, % at 9.51 µM; 0.33% of 300,000 active;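 active means inhibition above the screen mean inhibition plus 3 SD, computed separately per campaign, cut at about 18% in these data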;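 further: inhibitors lower polarization as less probe binds the enzyme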
# GSTO1 counter – inhibitors of recombinant GSTO1, primary screen, counter-screen for RBBP9 inhibitor project, biochemical, fluorescence polarization | Glutathione S-transferase omega-1 (Homo sapiens), P78417 | activity-based probe fluorescence polarization | inhibition, % at 5.96 µM | 1.1% of 300,000 active | AID 1974, 2009;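 active means inhibition above the campaign mean inhibition plus 3 SD, cut at about 35% in these data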;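 further: 0% = GSTO1-1 with DMSO and 100% = wells lacking GSTO1-1 enzyme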
# LYPLA1 inh – LYPLA1 inhibitors, primary screen, counter-screen for PME1 inhibitor project, biochemical, fluorescence polarization, FP-Rh probe ABPP; Acyl-protein thioesterase 1 (Homo sapiens), O75608; 0.16% of 320,000 active; recombinant LYPLA1; AID 2174, 2009; inhibition, % at 5.9 µM;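 active means inhibition above the mean of all tested compounds plus 3 SD, set per campaign, cut at about 14% in these data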;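 further: inhibitors block serine hydrolase probe labeling of LYPLA1 so polarization falls; 0% = enzyme with DMSO and 100% = wells lacking LYPLA1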
# GSTO1 confirm – GSTO1 inhibitor hit confirmation, counter-screen for RBBP9 inhibitor project, biochemical, fluorescence polarization, triplicate | inhibition, % at 5.96 µM | 54% of 2,400 active | recombinant GSTO1, probe fluorescence polarization | shares compounds with GSTO1 counter;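 active means inhibition above the primary screen's cutoff, its mean inhibition plus 3 SD, cut at about 35% in these data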;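 further: loss of polarization as inhibitors block binding of rhodamine sulfonate ester activity probe; 0% = GSTO1 with DMSO and 100% = wells lacking GSTO1 enzyme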
# GSTO1 ABPP inh – inhibitors of purified human GSTO1, late-stage follow-up, biochemical, gel ABPP, SE-Rh probe, percent inhibition; shares compounds with GSTO1 counter; inhibition, % at 1 µM; recombinant GSTO1, gel ABPP SE-Rh probe fluorescence; 30% of 130 active;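 active means inhibition of the enzyme GSTO1 above about 75%, limit read from the data; inactive means inhibition below that limit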
# An asterisk follows results filed as active; / = no result given.
SMILES,PAD4 inh,LYPLA2 inh,PME-1 inh,Fam108B inh,GSTO1 counter,LYPLA1 inh,GSTO1 confirm,others
Cc1nc(-n2nnc3ccccc32)c2c3c(sc2n1)CCCC3,-3,-1,1,-1,127*,2,3,
COc1ccc(NC(=O)c2c(C)nn(Cc3ccccc3)c2C)cc1S(=O)(=O)N(C)C,-3,9,6,3,1,2,/,
Cc1ccc(CC2CC(=O)N(CCc3ccccc3)C2=O)cc1 (stereo unspecified),-1,3,2,1,2,4,/,
CCN(c1ccc(OC)cc1)S(=O)(=O)c1csc(C(=O)N2CCCC2)c1,-6,-7,4,0,1,-1,/,
NC(=O)C1=C[C@@H](c2ccc(C(F)(F)F)cc2)C[C@@H](OCc2ccc(CO)cc2)O1,-1,-11,-3,0,-1,-1,/,
O=C1/C(=C/c2cccnc2)SC(=S)N1Nc1ccccc1,-10,8,0,0,52*,1,19,
C/C(=N\NC(=O)c1ccn(C)n1)c1ccco1,-3,4,-1,-3,9,-4,/,
Cc1ccccc1N=Nc1c(C)[nH]n(C(N)=S)c1=O,-1,3,-3,4,-4,-2,/,
CCOC(=O)c1ccc(CC(=O)c2ccc(O)cc2O)o1,-19,5,-10,-2,11,-6,/,
O=[N+]([O-])c1ccc(O)c(C=Nc2cccc3ccccc23)c1,-11,3,-4,7,52*,-1,16,
O=C1C(Cl)=C(NCCN2CCCCC2)C(=O)c2ccccc21,-3,4,4,4,71*,-1,52*,
Oc1ccc(-c2csc(-c3ccccc3)n2)cc1O,1,-6,-17,4,39*,-11,2,
Cc1cc([N+](=O)[O-])cc2c1NC(=O)C2(O)N1CCCCCC1 (stereo unspecified),-2,-5,8,3,0,2,/,
Cc1ccc(NC(=O)CCl)c(C)c1,2,3,-6,0,82*,-3,91*,
CCn1c(SCC(=O)NNC(=O)c2ccco2)nnc1-c1ccco1,0,-7,2,-3,3,-3,/,
CCC(Sc1nc(-c2cccc(OC)c2)c(C#N)c(=O)[nH]1)C(=O)Nc1nnc(C(C)C)s1 (stereo unspecified),1,3,1,-2,50*,-3,62*,
Cc1ccc[n+](CC(=O)Nc2ccc([N+](=O)[O-])cc2)c1,4,1,0,5,91*,0,95*,
CCNC(=O)COC(=O)c1cc(-c2ccco2)nc2ccccc12,3,1,2,11,41*,0,8,
COc1ccc(-c2[nH]ncc2CN2CCN(Cc3cccs3)CC2)cc1F,0,3,-6,-3,72*,1,4,
CCN(CC)c1ccc(S(=O)(=O)N2CCOCC2)cc1NC(=O)CN1C(=O)NC2(CCC(C)CC2)C1=O (stereo unspecified),1,3,4,1,2,2,/,
COc1ccccc1OC(C)C(=O)Nc1nc(-c2ccc(S(=O)(=O)N3CCOCC3)cc2)cs1 (stereo unspecified),-1,-3,-12,-13,-11,-4,/,
O=C(NC1CCCCC1)C(c1cccnc1)N(C(=O)CCl)c1ccc(F)cc1 (stereo unspecified),3,4,2,-2,95*,7,97*,GSTO1 ABPP inh=82*
CC(C)C(=O)N(c1cc2sc(=O)oc2c2ccccc12)S(=O)(=O)c1cccs1,11,9,-1,6,85*,-5,43*,
COC(=O)CCC(=O)OC1(C)C(=O)C2=CN(CCN3CCOCC3)C(c3ccc(OC)cc3)=CC2=C(Br)C1=O (stereo unspecified),0,9,-1,6,56*,3,65*,
COc1ccc(CSc2nncn2N)cc1Br,-6,-1,-6,3,5,-2,/,
SMILES,PAD4 inh,LYPLA2 inh,PME-1 inh,Fam108B inh,GSTO1 counter,LYPLA1 inh,GSTO1 confirm,others
CC(=O)C1=C(O)C(=O)N(c2ccc(S(N)(=O)=O)cc2)C1c1cccc([N+](=O)[O-])c1 (stereo unspecified),0,1,4,1,7,0,/,
COc1ccc(NS(=O)(=O)c2ccc(-n3nnc4ccccc43)c([N+](=O)[O-])c2)cc1,-6,0,7,1,-9,-3,/,
O=C(CCl)c1cc2c3c(c1)CC(=O)N3CCC2,4,0,5,-2,52*,-1,67*,
CCOc1ccc2c(c1)C(C)=CC(C)(C)N2C(=O)Nc1ccccc1F,-6,7,6,6,42*,0,3,
O=C1C(c2ccccc2)=[N+]([O-])c2ccccc21,-12,5,6,7,64*,0,48*,
O=C(CN1CCN(S(=O)(=O)c2ccc(Br)cc2)CC1)N/N=C/c1ccncc1,-3,-7,15,-1,1,2,/,
O=C1CN(C(=O)COC(=O)CNC(=O)c2ccccc2)c2ccccc2N1,-3,-1,0,-1,89*,3,3,
NN1C(=O)/C(=C\c2ccco2)SC1=S,6,10,0,5,43*,0,16,
COc1c(-c2ccc(O)c(O)c2)oc2cc(O)cc(O)c2c1=O,-6,-6,-10,-3,41*,-9,22,
O=C(/C=C/c1ccccc1)NC1CCSC1=O (stereo unspecified),6,-4,0,1,2,-2,/,
COCC(C)NC(=O)c1ccccc1[N+](=O)[O-] (stereo unspecified),-2,-1,-5,1,-1,-3,/,
NC(=S)Nc1cccc2cccnc12,-1,9,0,3,26,2,/,
CC1=CC(=Nc2c(C)n(C)n(-c3ccccc3)c2=O)C=CC1=O,8,11,10,4,74*,13,41*,
